Test results: the supplement of paper PMC10849652
Targets with a hit are over-represented here; the source holds about 7,900 in all. About 0.6% of all pairs of compound and target were hits.

Each target was assayed with CC[C@H](C)[C@@H](C(=O)N[C@@H]([C@@H](C)O)C(=O)N[C@@H](CC(C)C)C(=O)[C@]1(CO1)C)NC(=O)[C@H]([C@@H](C)CC)N(C)C(=O)C [epoxomicin] (assay: log2 fold change, soluble protein after heating vs DMSO (PISA); higher = thermal stabilisation; K562 cells, 10 uM, 30 min; active = over 0.2 and 3.5 SD of the protein, either way, in both replicates (recomputed)).
Procedure, shortened: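 Values are thermal stability changes relative to control samples and are taken from duplicates. They are stated as log2 fold changes. Before quantification by TMTpro 16plex LC-MS/MS with equalised channel sums, K562 cells at 2×10^6 cells/mL were treated with 10 μM compound for 30 min, heated in aliquots for 3 min across 48°C-58°C, pooled, extracted in PBS with 0.5% NP-40 at 4°C, and centrifuged at 21,000xg for 90 min to give the soluble supernatant.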

UniProt P32019, sequence (P32019 whole entry, looked up): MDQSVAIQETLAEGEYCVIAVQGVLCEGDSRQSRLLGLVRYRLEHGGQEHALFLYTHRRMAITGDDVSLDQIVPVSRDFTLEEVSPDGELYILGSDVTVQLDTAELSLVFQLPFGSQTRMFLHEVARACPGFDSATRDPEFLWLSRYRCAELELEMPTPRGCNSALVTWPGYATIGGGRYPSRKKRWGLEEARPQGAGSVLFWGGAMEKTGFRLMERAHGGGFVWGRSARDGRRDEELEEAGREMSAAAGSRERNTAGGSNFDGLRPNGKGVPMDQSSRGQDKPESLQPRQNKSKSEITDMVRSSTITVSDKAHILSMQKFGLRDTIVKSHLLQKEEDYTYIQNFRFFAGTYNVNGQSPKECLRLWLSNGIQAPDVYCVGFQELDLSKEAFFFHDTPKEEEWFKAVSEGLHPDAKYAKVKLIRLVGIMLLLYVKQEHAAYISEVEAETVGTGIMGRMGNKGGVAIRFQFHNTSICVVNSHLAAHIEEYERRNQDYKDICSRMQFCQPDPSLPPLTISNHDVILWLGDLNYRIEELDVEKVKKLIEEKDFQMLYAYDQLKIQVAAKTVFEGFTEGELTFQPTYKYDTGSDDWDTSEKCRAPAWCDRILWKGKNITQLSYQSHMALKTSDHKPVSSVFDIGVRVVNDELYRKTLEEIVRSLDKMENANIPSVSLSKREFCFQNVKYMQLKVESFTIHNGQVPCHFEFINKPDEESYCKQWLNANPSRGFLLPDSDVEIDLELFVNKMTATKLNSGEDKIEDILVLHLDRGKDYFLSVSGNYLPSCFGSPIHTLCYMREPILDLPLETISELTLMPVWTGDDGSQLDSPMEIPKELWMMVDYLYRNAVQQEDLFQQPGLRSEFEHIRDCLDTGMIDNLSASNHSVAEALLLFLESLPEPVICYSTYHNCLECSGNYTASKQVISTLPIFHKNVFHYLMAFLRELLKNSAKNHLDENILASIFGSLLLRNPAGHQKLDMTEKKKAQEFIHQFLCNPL
UniProt P33947, sequence (P33947 whole entry, looked up): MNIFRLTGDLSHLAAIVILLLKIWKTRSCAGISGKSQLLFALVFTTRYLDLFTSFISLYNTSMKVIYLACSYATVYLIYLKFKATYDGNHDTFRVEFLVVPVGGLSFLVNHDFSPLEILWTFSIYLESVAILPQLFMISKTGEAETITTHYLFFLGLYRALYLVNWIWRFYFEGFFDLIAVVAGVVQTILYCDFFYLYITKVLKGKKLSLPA
UniProt Q13418, sequence (Q13418 whole entry, looked up): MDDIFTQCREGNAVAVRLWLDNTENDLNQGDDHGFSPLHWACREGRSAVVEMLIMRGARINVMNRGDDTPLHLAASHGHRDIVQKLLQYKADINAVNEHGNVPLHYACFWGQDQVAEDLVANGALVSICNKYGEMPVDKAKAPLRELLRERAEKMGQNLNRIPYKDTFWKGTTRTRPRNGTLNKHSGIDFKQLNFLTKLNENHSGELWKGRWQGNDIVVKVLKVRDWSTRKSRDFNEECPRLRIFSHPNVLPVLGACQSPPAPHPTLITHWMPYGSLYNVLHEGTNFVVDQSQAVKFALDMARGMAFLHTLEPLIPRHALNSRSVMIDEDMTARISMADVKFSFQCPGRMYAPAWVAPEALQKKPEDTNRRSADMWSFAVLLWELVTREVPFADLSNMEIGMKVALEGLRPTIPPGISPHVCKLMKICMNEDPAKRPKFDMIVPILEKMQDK
UniProt Q07666, sequence (Q07666 whole entry, looked up): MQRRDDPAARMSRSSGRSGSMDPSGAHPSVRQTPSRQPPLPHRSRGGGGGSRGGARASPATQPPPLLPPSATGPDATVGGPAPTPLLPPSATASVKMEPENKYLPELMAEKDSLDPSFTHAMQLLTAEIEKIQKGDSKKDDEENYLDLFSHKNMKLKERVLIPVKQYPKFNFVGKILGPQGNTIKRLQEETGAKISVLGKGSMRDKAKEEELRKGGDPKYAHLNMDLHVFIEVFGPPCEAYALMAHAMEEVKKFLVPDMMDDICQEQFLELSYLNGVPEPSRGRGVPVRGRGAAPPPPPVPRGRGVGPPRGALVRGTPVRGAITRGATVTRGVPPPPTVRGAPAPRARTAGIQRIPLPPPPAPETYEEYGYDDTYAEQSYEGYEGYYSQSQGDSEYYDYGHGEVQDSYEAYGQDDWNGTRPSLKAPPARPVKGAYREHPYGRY
UniProt Q8IVT5, sequence (Q8IVT5 whole entry, looked up): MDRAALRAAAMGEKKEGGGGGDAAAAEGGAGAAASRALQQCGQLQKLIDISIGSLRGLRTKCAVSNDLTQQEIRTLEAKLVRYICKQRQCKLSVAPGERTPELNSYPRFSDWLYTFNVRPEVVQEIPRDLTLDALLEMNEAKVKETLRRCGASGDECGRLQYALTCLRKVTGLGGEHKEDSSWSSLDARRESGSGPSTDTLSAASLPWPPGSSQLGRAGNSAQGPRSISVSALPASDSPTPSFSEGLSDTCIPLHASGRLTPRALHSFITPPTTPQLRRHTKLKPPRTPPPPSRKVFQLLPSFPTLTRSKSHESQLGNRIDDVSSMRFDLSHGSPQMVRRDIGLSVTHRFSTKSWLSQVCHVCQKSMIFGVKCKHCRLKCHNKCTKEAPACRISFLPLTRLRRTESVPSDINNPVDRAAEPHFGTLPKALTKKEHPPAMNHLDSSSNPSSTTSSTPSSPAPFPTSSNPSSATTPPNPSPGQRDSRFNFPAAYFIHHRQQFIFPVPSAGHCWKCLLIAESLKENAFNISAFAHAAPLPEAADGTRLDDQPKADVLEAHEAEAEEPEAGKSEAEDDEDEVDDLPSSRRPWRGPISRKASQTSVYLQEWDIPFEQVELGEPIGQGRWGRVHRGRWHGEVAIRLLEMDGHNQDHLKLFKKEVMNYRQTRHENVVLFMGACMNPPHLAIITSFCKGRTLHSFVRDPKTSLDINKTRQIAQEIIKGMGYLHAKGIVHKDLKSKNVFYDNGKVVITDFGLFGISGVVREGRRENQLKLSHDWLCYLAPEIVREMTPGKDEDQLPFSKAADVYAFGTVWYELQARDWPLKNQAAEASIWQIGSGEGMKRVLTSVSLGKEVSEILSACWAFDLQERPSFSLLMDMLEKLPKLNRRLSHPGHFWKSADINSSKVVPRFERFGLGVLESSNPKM
UniProt Q9BY66, sequence (Q9BY66 whole entry, looked up): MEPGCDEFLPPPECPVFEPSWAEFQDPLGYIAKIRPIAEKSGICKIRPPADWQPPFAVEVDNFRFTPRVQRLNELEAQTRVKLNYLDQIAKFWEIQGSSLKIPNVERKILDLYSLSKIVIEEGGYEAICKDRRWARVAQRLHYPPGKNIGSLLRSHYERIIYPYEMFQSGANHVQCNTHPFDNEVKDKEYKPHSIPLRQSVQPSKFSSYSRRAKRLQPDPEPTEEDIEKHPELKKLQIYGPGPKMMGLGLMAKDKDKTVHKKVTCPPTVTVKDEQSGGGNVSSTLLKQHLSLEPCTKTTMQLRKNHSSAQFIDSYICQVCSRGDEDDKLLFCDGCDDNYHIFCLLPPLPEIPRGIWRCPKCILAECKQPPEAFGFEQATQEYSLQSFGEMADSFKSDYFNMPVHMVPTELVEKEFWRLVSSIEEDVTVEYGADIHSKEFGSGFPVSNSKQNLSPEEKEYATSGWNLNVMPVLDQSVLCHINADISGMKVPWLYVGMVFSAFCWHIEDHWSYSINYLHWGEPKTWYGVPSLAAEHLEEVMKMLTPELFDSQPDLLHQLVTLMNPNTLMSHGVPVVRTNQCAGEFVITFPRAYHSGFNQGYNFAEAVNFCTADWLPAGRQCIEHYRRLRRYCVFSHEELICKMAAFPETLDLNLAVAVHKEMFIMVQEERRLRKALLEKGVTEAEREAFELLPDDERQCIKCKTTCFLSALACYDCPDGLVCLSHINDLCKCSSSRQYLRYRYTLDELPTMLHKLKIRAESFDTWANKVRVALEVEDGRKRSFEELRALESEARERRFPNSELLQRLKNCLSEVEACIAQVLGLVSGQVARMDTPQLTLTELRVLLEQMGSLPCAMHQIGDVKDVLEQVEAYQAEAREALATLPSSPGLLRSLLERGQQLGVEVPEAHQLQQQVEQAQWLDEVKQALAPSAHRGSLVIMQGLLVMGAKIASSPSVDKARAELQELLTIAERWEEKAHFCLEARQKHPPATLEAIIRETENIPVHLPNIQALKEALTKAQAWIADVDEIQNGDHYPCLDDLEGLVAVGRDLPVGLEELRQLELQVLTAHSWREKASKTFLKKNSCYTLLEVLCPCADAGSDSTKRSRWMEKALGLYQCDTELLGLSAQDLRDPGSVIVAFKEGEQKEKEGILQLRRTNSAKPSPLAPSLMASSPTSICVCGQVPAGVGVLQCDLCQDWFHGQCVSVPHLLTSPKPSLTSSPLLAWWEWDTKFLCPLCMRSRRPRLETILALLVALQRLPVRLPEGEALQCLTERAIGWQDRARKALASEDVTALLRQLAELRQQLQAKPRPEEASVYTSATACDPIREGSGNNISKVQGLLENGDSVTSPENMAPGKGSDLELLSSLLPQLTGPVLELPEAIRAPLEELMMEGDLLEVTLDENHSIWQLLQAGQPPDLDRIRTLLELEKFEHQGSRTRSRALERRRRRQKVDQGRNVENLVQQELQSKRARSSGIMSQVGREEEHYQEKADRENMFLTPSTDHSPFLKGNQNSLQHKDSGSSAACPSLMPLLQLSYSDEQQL
UniProt Q9NQG6, sequence (Q9NQG6 whole entry, looked up): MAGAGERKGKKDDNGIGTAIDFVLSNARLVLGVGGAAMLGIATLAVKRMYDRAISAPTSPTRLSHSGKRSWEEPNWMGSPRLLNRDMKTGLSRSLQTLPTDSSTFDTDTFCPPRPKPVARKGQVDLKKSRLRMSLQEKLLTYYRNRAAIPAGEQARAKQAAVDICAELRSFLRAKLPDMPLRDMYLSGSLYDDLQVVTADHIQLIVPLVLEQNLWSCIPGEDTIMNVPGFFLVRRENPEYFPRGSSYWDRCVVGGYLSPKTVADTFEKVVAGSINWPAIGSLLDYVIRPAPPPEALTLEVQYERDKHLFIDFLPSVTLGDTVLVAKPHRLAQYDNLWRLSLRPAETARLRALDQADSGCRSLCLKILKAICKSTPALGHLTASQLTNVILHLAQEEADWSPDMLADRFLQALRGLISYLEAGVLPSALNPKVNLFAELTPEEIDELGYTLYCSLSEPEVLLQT

log2 fold change, inactive:
IWS1 (UniProt Q96ST2) 0.006
LUC7L2 (UniProt Q9Y383) -0.017
MARK3 (UniProt P27448) 0.019
MIEF1 (UniProt L0R8F8) 0.022
KIF11 (UniProt P52732) -0.032
LPIN3 isoform 2 (UniProt Q9BQK8) 0.073
INPP5B (UniProt P32019) 0.007
LNPEP (UniProt Q9UIQ6) 0.014
KDM1A isoform 2 (UniProt O60341) 0.101
IPO13 (UniProt O94829) 0.048
MIEF1 (UniProt Q9NQG6) 0.073
KDELR2 (UniProt P33947) -0.02
KTN1 (UniProt Q86UP2) 0.037
KHDRBS1 (UniProt Q07666) -0.029
KSR1 (UniProt Q8IVT5) 0.047
LUC7L3 (UniProt O95232) 0.005
LAMP2 (UniProt P13473) 0.083
MED1 (UniProt Q15648) -0.051
MICU2 (UniProt Q8IYU8) 0.067
ILK (UniProt Q13418) -0.04
KIF13A (UniProt Q9H1H9) 0.004
KIF3A (UniProt Q9Y496) 0.068
KDM5D isoform 3 (UniProt Q9BY66) 0.163
